Screening data (PubChem)
SMN2 splice up: SMN2 splice variant enhancement | HEK293 SMN2-luciferase splicing reporter, luminescence, 30-36 h | Potency, µM (titrated, usually from 46.1 µM), for inactives: at the highest dose activity change, positive = activation, most hits filed as activators | hit rate 2.8% among 210,000; further: % of control where 0% means no effect; nearly all actives have a fitted effect of over 55% in size
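qHTS luciferase splicing reporter: luminescence rises when SMN2 exon 7 is included in transfected HEK293 cells. Compound exposure lasted 30-36 h at 37C, with 4.5 mM final sodium butyrate as control, followed by a ONE-Glo read.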
ELG1 genotoxic: inducers of genotoxicity in HEK293T ELG1-luciferase cells; Potency, µM (doses to about 46 µM), for inactives: top-dose activity change, positive = activation, usual class: activators; HEK293T ELG1-luciferase reporter, luminescence, 16 h; hit rate 1.3% among 330,000; further: % of control where 0% means no effect; nearly all actives have a fitted effect of over 60% in size
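Genotoxicity was scored as increased ELG1-luciferase reporter signal, measured by ONE-Glo luminescence (30 min, room temperature). Compound or vehicle exposure of the HEK293T reporter cells lasted 16 hr at 37°C.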
NPC1 promoter act: activates the NPC1 promoter; Huh7 NPC1 promoter luciferase reporter, 24 h; Potency, µM (top dose mostly 9.22 µM), without a hit: top-dose activation, most hits filed as activators; hit rate 2.4% among 320,000; AID 485313; further: % of control where 0% means no effect; nearly all actives have a fitted effect of over 60% in size
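Quantitative HTS used a cell-based reporter: Huh7 cells stably bearing the NPC1 promoter upstream of luciferase were treated with compounds for 24 h, and promoter activation was read as luminescence.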
Rab9 prom act: activates the Rab9 promoter; Huh7 Rab9 promoter-luciferase reporter, luminescence, 24 h; Potency, µM (highest dose often 9.22 µM), without a hit: top-dose activation, negative = inhibition, most hits filed as activators; hit rate 2.8% among 320,000; AID 485297; further: % of control where 0% means no effect; nearly all actives have a fitted effect of over 60% in size
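Luminescence from Amplite-detected luciferase (10 minutes, ambient) reports Rab9 promoter activation. Before that, stable Rab9-luciferase Huh7 cells (1500/well, reduced-serum OP-MEM I plus 10% FBS) were exposed to compound for 24 hours at 37C.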
KinaseGlo FLuc: blocks Kinase-Glo luciferase, a counter-screen artifact. hit rate 0.28% among 200,000. Potency, µM (series often up to 38.3 µM), inactives show top-dose activity change, negative = inhibition, most hits filed as inhibitors. Q27757. Kinase-Glo luciferase, ATP luminescence, 8 min; further: on the % scale 0 is the no-effect control and ±100 the full control effect; nearly all actives have a fitted effect of over 60% in size
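Luminescence was the read-out, taken after 8-minute incubation at ambient temperature. Luciferase turned over luciferin with 10 uM ATP in imidazole pH 7.2 buffer containing KCl, MgCl2, Tween 20 and BSA.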
FLuc counter: inhibits or activates purified firefly luciferase, miR-21 counter-screen; P08659; purified FLuc, Km substrates, luminescence inhibition; Potency, µM (doses to about 57.5 µM), without a hit: at the top dose activity change, negative = inhibition, most hits filed as inhibitors; hit rate 6.9% among 360,000; AID 588342;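 further: plate controls were vehicle for no effect and reference inhibitor for full effect; nearly all actives have a fitted effect of over 55% in size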
Target sequence (P08659 whole entry, looked up): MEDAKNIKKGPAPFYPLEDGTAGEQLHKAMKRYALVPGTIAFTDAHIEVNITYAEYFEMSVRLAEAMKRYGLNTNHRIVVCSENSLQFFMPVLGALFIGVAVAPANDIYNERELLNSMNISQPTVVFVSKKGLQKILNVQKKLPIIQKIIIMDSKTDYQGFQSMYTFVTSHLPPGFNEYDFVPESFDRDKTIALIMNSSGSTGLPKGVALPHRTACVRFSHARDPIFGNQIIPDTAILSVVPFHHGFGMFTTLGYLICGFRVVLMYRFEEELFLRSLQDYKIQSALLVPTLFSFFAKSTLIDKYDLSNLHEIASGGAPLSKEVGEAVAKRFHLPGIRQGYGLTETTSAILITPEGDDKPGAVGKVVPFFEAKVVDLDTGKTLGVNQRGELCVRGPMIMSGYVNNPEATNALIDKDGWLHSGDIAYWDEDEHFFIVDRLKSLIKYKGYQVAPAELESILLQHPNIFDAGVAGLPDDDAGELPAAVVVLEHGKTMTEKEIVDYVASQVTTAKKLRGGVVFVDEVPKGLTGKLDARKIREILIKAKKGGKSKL
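Purified P. pyralis luciferase (10nM final) with 10uM D-luciferin and 10uM ATP (Km levels) in 50mM Tris acetate pH 7.5, 10mM Mg acetate, 0.01% Tween-20, 0.05% BSA; qHTS 6-point titration, ~60 µM downward; luminescence read.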
* marks the source's active call; other numbers are inactive results; ? = inconclusive; . = no result shown; [ ] = dose if it differs, or a comment. Only some compounds are listed: those with a hit (about 7.5% of all), similar ones and a draw of the others. The call rests on the fitted dose curve; in most records, active means well fitted curve in the direction sought with a large enough effect; inconclusive means small, poorly fitted or top-dose-only effect, or another doubt; inactive means no such curve, though single readings can be large; an effect the other way counts as inactive or inconclusive. Potency means the concentration at half of the fitted maximal effect.

SMILES	SMN2 splice up	ELG1 genotoxic	NPC1 promoter act	Rab9 prom act	KinaseGlo FLuc	FLuc counter
Cc1ccc(S(=O)(=O)NC23CC4CC(CC(C4)C2)C3)cc1	.	0.1%	-1.1%	-11.9%	.	.
Cc1cc(Cl)c2oc(C(=O)N(C)Cc3nccn3C)c(C)c2c1	.	6.2%	-3.3%	-4.4%	.	-0.6%
O=C1N=C(N2CCN(Cc3ccccc3)CC2)S/C1=C/c1cccs1	.	0.4%	19.8%	27.4%	.	9.53µM*
CCc1ccccc1NC(=O)Nc1cccc(F)c1	-3.9%	-4.7%	-3.6%	0.9%	-2.9%	?
COc1cccc(-c2nnc(Nc3nc4c(F)cccc4s3)o2)c1	11.2µM*	11.4%	2.82µM*	3.16µM*	-2.2%	4.78µM*
O=c1c2c3c(sc2ncn1/N=C/c1cccnc1)CCCC3	7.8%	10.4%	-0.7%	21.8%	-1.9%	15.1µM*
Cc1onc(NC(=O)NC(=O)c2ccccc2F)c1Br	.	?	17.6%	18.3%	.	?
C=CCSC1=N/C(=C\c2ccc(C)o2)C(=O)S1	-15.7%	-0.1%	0.6%	-0.5%	0.9%	15.1µM*
CCCc1ccc(-c2cc(NC(=O)CSc3nnc(N)s3)n(-c3ccccc3)n2)cc1	.	?	2.51µM*	1.26µM*	.	0.213µM*
CC(=O)Nc1ccc(Nc2nc(-c3cc4ccccc4oc3=O)cs2)cc1	.	?	?	?	.	5.36µM*
CCn1cc(CNCc2cn(C)nc2-c2ccc(C3CCCCC3)cc2)cn1	.	-0.3%	-2.2%	-2.0%	.	15.1µM*
CN1CCN(C(=O)/C(C#N)=C/c2ccc(F)cc2)CC1	7.2%	10.9%	-16.2%	-3.1%	-1.0%	5.1%
Clc1cccc(N2CCN(c3nc4ccccc4c4nc(-c5cccnc5)nn34)CC2)c1	-0.9%	.	.	.	.	-1.0%
CC(C)(C)c1ccc(C(=O)N/N=C/c2ccccn2)cc1	.	?	21.8%	25.9%	.	9.53µM*
CCCn1c(C)cc(/C=C(\C#N)C(=O)OCC(=O)NC(=O)NCC)c1C	6.4%	2.9%	-0.2%	-7.3%	18.3%	12µM*
Cc1cc(NS(=O)(=O)c2ccc(NC(=O)/C=C/c3ccc(Br)cc3)cc2)no1	.	5.1%	-5.9%	-1.6%	.	19µM*
Cc1ccccc1OCC(=O)OCC(=O)NC1CCCCCC1	.	2.6%	11.8%	-1.3%	.	-2.3%
O=C(CNC(=O)c1ccccc1C(=O)O)c1ccccc1	-7.7%	?	2.82µM*	3.55µM*	0.0%	12µM*
Cc1cccc(Oc2ccc3c(c2)cc(C(=O)O)n3C)c1	.	-4.9%	-2.8%	4.5%	.	-17.0%
Cc1cc(C)c2c(N)c(C(=O)Nc3ccc(C)c(C)c3)sc2n1	.	1.16µM*	1µM*	0.631µM*	.	1.69µM*
Cc1cc2sc3ccccc3c(=O)c2c(C)c1O	.	15.5%	15.7%	21.1%	1.6%	8.49µM*
Cc1cc(C)n2nc(-c3ccccc3)c(-c3ccccc3)c2n1	.	-6.1%	0.1%	3.6%	.	0.8%
c1ccc(C[n+]2c(-c3ccccc3)csc2Nc2ccccc2)cc1	-17.5%	-3.6%	1.3%	-0.6%	-0.4%	-11.1%
Cc1ccc2nc(-c3ccc(Cl)c(NC(=O)COc4ccc(C(C)C)cc4)c3)oc2c1	17.1%	.	.	.	.	10.7µM*
COc1ccc(/C=C(\C#N)C(=O)c2cccn2C)cc1	.	0.6%	-0.1%	-1.9%	.	1.51µM*
CCOC(=O)Cc1csc(SCn2nnc3ccccc3c2=O)n1	4.8%	1.5%	3.4%	-0.4%	-4.6%	-2.8%
CCOC(=O)Nc1ccc(Oc2ccccc2)cc1	7.5%	18.4µM*	?	?	-1.6%	13.5µM*
Oc1ccccc1CNc1cnc2ccccc2c1	?	?	?	?	0.6%	10.7µM*
Cc1ccc(-c2cc(NC(=O)CSc3n[nH]c(N)n3)n(-c3ccccc3)n2)cc1	6.2%	-2.9%	2.9%	7.1%	1.0%	19µM*
